Records with an inconclusive call do not appear. Entries that show only a call come without a potency. Values without a mark were called inactive. Activity calls are given as the source filed them. The call rests on the fitted dose curve. Where a SMILES comes first, the peptide text is derived from it.
Potency means the concentration at half of the fitted maximal effect.

The target of the assay is Retinoic acid receptor RXR-alpha (Homo sapiens) (UniProt P19793). The assay can be described thus: qHTS assay to identify small molecule agonists of the RXR signaling pathway (AID 1159527). Further: nearly all actives have a fitted effect of over 35% in size. The settings on record: HEK293T RXRa-UAS-bla, beta-lactamase ratio, 16 h; series mostly up to 76.8 µM. An excerpt: U.S. Tox21 Program National Center for Advancing Translational Sciences [NCATS] NIH Chemical Genomics Center [NCGC] U.S. Environmental Protection Agency [EPA] National Institutes of Environmental Health Sciences [NIEHS] National Toxicology Program [NTP] U.S. Food and Drug Administration [FDA] Tox21 Assay Overview: The Retinoid X receptor (RXR), a nuclear hormone receptor expressed in liver, spleen, placenta, epidermis, central nervous system. These receptors are able to form homo and heterodimers with other nuclear receptors and due to this heterodimerizing ability, RXR functions as master regulators producing diverse physiological effects. Three subtypes of RXR exist; alpha, beta and gamma. Retinoid X receptor alpha (RXR-alpha) has potential roles in metabolic signaling pathways, skin alopecia, dermal cysts, cardiac development, insulin sensitization etc. Therefore screening environmental chemicals on RXR-alpha signaling can be used for the studies focused on such therapeutic applications. For quantification of RXR-alpha ligands signaling, GeneBLAzer RXR alpha-UAS-bla HEK 293T (Life Technologies, Carlsbad, CA) cells containing a beta-lactamase reporter-gene under control of Retinoid X receptor-alpha response element were used to screen Tox21 10K library.
Chain of Retinoic acid receptor RXR-alpha (Homo sapiens) (P19793 whole entry, looked up): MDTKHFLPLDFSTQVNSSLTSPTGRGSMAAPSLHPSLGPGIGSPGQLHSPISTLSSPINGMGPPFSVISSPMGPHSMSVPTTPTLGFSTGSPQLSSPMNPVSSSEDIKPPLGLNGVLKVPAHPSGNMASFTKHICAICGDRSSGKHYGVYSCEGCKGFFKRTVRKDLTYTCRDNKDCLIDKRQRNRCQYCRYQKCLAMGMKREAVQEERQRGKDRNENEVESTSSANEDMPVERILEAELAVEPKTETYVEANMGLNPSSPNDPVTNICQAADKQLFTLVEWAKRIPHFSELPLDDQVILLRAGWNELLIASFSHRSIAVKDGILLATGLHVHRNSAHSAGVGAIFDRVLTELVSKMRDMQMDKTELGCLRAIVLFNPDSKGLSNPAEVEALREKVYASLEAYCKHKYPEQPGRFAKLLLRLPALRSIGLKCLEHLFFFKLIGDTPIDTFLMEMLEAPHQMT
Tox21 Assay Protocol Summary: RXR-alpha HEK 293T cells were dispensed at 2,000 cells/6 uL of assay medium containing 2% charcoal-stripped FBS using a Multidrop Combi (ThermoFisher Scientific, Waltham, MA) dispenser. The assay was performed in black wall/clear-bottom 1536-well plates (Greiner Bio-One North America Inc. Monroe, NC). 9-cis retinoic acid was used as a positive control in the agonist mode screen. After the assay plates were incubated at 37 C and 5% CO2 for 5 hr, 23 nL of compounds dissolved in DMSO, positive controls or DMSO only were transferred to the assay plate by a Pintool station (Kalypsys, San Diego, CA). The assay plates were incubated at 37 C and 5% CO2 for 16 hr. One uL of LiveBLAzer B/G FRET substrate (Life Technologies) was added using a Flying Reagent Dispenser (Aurora Discovery, San Diego, CA) and the plates were incubated at room temperature for 2 hr. Fluorescence intensity (405 nm excitation, 460/530 nm emission) was measured using an Envision plate reader (PerkinElmer, Shelton, CT).
For `CCC(C)OC(C)CC` (stereo not given), the Potency entry was “inactive”.
Same read-out and setting: in the case of `CC(C)[C@H]1CC[C@H](C)C[C@@H]1O` it was “inactive”; in that of `c1ccc2c(CC3=NCCN3)cccc2c1`, “inactive”.
The same measure, in the same setting: in the case of `C[C@]12CCC(=O)C=C1CC[C@H]1[C@@H]3CC[C@](O)(C(=O)CO)[C@@]3(C)C[C@H](O)[C@@]12F` it was “inactive”; in that of `CC(=O)N[C@@H](CO)C(=O)N[C@@H](CC(=O)O)C(=O)N[C@@H](CCCCN)C(=O)N1CCC[C@H]1C(=O)O` (Ac-SDKP-OH), “inactive”.
As for `CCCCCCCCCOC(=O)CCCCC(=O)OCCCCCCC`, the Potency result was “inactive”.
On the same count and under the same terms, in the case of `CCCCCCC1(C)CCC(=O)O1` (stereo not given) it was “inactive”.
As for `[O-][n+]1cccc(/C(Cl)=N/OC[C@@H](O)CN2CCCCC2)c1`, the Potency entry is “inactive”.
On the same count and under the same terms, the entry for `CC(=O)CCC1=C(C)CCCC1(C)C` is “inactive”.
As for `CCCCCCCCCCCCCCCCCCOCCO`, the activation was 5.49% [at 15.8 µM].
Consider `Cc1ccnc(N)c1`, for which the Potency entry is “inactive”.
The same measure, in the same setting: the entry for `CN(C)CC/C=C1/c2ccccc2COc2ccc(CC(=O)O)cc21` is “inactive”; for `CN(C)CCN(C)CCO` it is “inactive”; for `O=C1CCC(=O)N1Cl` it is “inactive”.
Take `CC(C)c1ccc(C=O)cc1`: the Potency was 43.6 µM (active).
The same measure, in the same setting: the entry for `OCC(O)CN1CCN(c2ccccc2)CC1` (stereo not given) is “inactive”.
Same read-out and setting: in the case of `CC(C)NCC(O)c1ccc2ccccc2c1` (stereo not given) it was “inactive”; in that of `C/C=C(\C)C(=O)OCCc1ccccc1`, “inactive”.
On the same count and under the same terms, the entry for `CC1c2ccccc2CN1NC(=O)c1ccc(Cl)c(S(N)(=O)=O)c1` (stereo not given) is “inactive”.
Take `O=[N+]([O-])c1c(Cl)cc(Cl)cc1Cl`: the Potency result was “inactive”.
Still for that read-out and setting: the entry for `CC1(C)Oc2ccc(C#N)cc2[C@@H](N2CCCC2=O)[C@@H]1O` is “inactive”; for `CC(=O)CCc1ccc(OC(C)=O)cc1` it is “inactive”; for `CCCCCCCCCCOC(C)=O` it is “inactive”.
Take `CC(O)CC(C)O` (stereo not given): the Potency entry was “inactive”.
Same read-out and setting: in the case of `CCN1CCCC1CN` (stereo not given) it was “inactive”; in that of `CCCCOC(=O)C(C)O` (stereo not given), “inactive”; in that of `CC(C)CCOC(=O)c1ccccc1`, “inactive”.
Same read-out and setting: the entry for `CC1CC(=O)CC(C)(C)C1` (stereo not given) is “inactive”; for `CC/C(C)=N\O[Si](C)(O/N=C(\C)CC)O/N=C(\C)CC` it is “inactive”; for `Cc1ccc(C)c([N+](=O)[O-])c1` it is “inactive”.
Consider `CC(=O)c1cc(C)oc1C`, for which the Potency entry is “inactive”.
For the molecule `Cc1ccc(C(C)NC(=O)[C@@H](NC(=O)OC(C)C)C(C)C)cc1` (stereo not given in full), the Potency result was “inactive”.
Still for that read-out and setting: the entry for `Cc1ccc(N)cc1S(=O)(=O)O` is “inactive”; for `c1ccc2cnccc2c1` it is “inactive”; for `Cn1c(=O)c2[nH]c(Br)nc2n(C)c1=O` it is “inactive”.
For `O=C(CCCCC(=O)Nc1c(I)cc(I)c(C(=O)O)c1I)Nc1c(I)cc(I)c(C(=O)O)c1I`, the Potency result is “inactive”.
Still for that read-out and setting: in the case of `C=CC/C=C/C` it was “inactive”.
Same read-out and setting: in the case of `O=NN(CCCl)C(=O)NC1CCCCC1` it was “inactive”; in that of `CCN(CC)CCN`, “inactive”.
Regarding `N[C@@H](CSCCCO)C(=O)O`, the activation was 12.4% [at 15.8 µM].

The values above are taken from PubChem BioAssay (Tox21).
